B1: design_604_3e0b3014-b333-46f1-8adc-d7f0bf8048fa_1712_dldesign_0_cycle1_af2pred (protein)
chain: SEEGQKVLEKIEELRKEAEKFAKENKENGPKFARELAKKMRELAEKAKKEYGWNQEILNKASKVVHEARQLANEAEVEAKK
B2: design_604_3e0b3014-b333-46f1-8adc-d7f0bf8048fa_762_dldesign_0_cycle1_af2pred (protein)
chain: SKKVYELYAEAKLEQIKRAKELAPKGDPKLAAERAEKLAKEAKEAAKKAGEEGEKIAKEAEKEAEALKKEV
B3: design_604_3e0b3014-b333-46f1-8adc-d7f0bf8048fa_1221_dldesign_0_cycle1_af2pred (protein)
chain: AEMEERKAKGLEQAERLAERAKEAGKLNPEKAAELLGKAEAMLAKVRAMDNEAQWAEAAKEAAKLRELIAEAETEARRKKEEE
B4: design_604_3e0b3014-b333-46f1-8adc-d7f0bf8048fa_1186_dldesign_0_cycle1_af2pred (protein)
chain: SMSKELAEKIRKAIREIREAAERAIAEARRLVEEGRVEEGLAVLEEAEKEFRELAKKWEGYAASGVAENGAAALRAVREEIE
B5: design_604_3e0b3014-b333-46f1-8adc-d7f0bf8048fa_1261_dldesign_0_cycle1_af2pred (protein)
chain: EAEKAAKKAEEVGKKAVKEVKKAVEEGLPKEELSKVVHEEIQKITEASTEAARIAEEKAGKEAGEKVLKAGEEARKKLIAIAKE
B6: design_604_3e0b3014-b333-46f1-8adc-d7f0bf8048fa_1413_dldesign_0_cycle1_af2pred (protein)
chain: EEEKEKRAEEKRKEIEELAKLAAENKEKGEKAVEKAKELVEKADEEEAPALAKALSRLVAAAYAVDEEVADKAFEAYALAWKKAQ
B7: design_604_3e0b3014-b333-46f1-8adc-d7f0bf8048fa_950_dldesign_0_cycle1_af2pred (protein)
chain: AEEALKKAEEYAAKGDEYAAKGEAYEKSGDKLEEAAKYYAKAASYYLLAANAYLAAGNEEKAKEAEAKAEEAAEKATEAYQKASA
B8: design_604_3e0b3014-b333-46f1-8adc-d7f0bf8048fa_936_dldesign_0_cycle1_af2pred (protein)
chain: MEEAKEKAKEQIKKLKEAAEKAVKVYKEIGKEEEAKKIKEEAKKAEKEAEKLLEKDPYEGAQLAQEALAEAKAELSRAEKELKK
B9: design_604_3e0b3014-b333-46f1-8adc-d7f0bf8048fa_1215_dldesign_0_cycle1_af2pred (protein)
chain: SRVEELGKRLANKGKKYSLDDAADFGAEMAIMAGLTEEEAEAAFKYAAEIDPSFAEAMKKGLALYKELTA
B10: design_604_3e0b3014-b333-46f1-8adc-d7f0bf8048fa_1429_dldesign_0_cycle1_af2pred (protein)
chain: DKQVISNKAKAQAERAKQAAKNILKTGDASLAPKVKEIAKKAEKAAKEAEKAGDKESAKEAKKAAKEAKKAAKKVEE
B11: design_604_3e0b3014-b333-46f1-8adc-d7f0bf8048fa_962_dldesign_0_cycle1_af2pred (protein)
chain: HHKKEKAKKVAELLEKARELAEKEGPEAAKPLIVEARSLAFEVDSELGRKIAKAGLLILKDLEKGLKILKEVQEEFKKIA
B12: design_604_3e0b3014-b333-46f1-8adc-d7f0bf8048fa_1397_dldesign_0_cycle1_af2pred (protein)
chain: SENELTEEAVSLAARVSKRANELGKKTGSEELLKLSEEAKELRDKIVDDPSTAEEALKKVKELEKRIEELTAA
B13: design_604_3e0b3014-b333-46f1-8adc-d7f0bf8048fa_1627_dldesign_0_cycle1_af2pred (protein)
chain: ENLEKAKAADEKAKKFEDKAKEYEAKGKAEGKKYLYKAAAYYYAAAHAYNVAAKYYEKEGKAEEAAAAKAKAKEAEAKGNELAAK
B14: design_604_3e0b3014-b333-46f1-8adc-d7f0bf8048fa_1067_dldesign_0_cycle1_af2pred (protein)
chain: SEIEKGEALLKEDPEWAKAASDALGKIAEDPEEGEKYAKEVIEKVLKEDPEKGPLMAKAIEERSEKLKKRVEEALERAK
B15: design_604_3e0b3014-b333-46f1-8adc-d7f0bf8048fa_1534_dldesign_0_cycle1_af2pred (protein)
chain: KTEAIQKFADTLSEIIKLAAEAGKKSGKTAEYQALIEGALSGDFETAVKNAKEAAKLAKKDDPELGKKIEEAAKKLAEYAKKVLES
B16: design_604_3e0b3014-b333-46f1-8adc-d7f0bf8048fa_1621_dldesign_0_cycle1_af2pred (protein)
chain: MEAEKRNEEYAKEVEELYKKVLDGDIEEDKEALKKAEKLLEEAEADPEMKEEVLKGLRAAVRMAKASIEAEEKR
B17: design_604_3e0b3014-b333-46f1-8adc-d7f0bf8048fa_941_dldesign_0_cycle1_af2pred (protein)
chain: SLLDEAVALLAAANPALAPEFEKLARELQGYLDLAKDYPEIAPVMLKRATRVGEELVAVAAEAGPEVAEVATAAVEEVLAAIK
B18: design_604_3e0b3014-b333-46f1-8adc-d7f0bf8048fa_1571_dldesign_0_cycle1_af2pred (protein)
chain: DPKQLLSDARDQITELFFEAGKEAVPYNRKVVAALKAGDLDAALAAVEEFQKEYPEVGAKAKAVMDKAIAAAKAA
B19: design_604_3e0b3014-b333-46f1-8adc-d7f0bf8048fa_1827_dldesign_0_cycle1_af2pred (protein)
chain: MTHEEINAASYALRALTRAARDVPEAAAEFEAQIDFLMSGSIEEGVEKVIALAEKYRDRLSPEALALFEKAKEYLEKAK
B20: design_604_3e0b3014-b333-46f1-8adc-d7f0bf8048fa_1604_dldesign_0_cycle1_af2pred (protein)
chain: MKDAEKLDEINKLSAEAGKLLKEAAKKDPSRKAELEAAAKEAAKKFDEAYDLFEKDPDAGLALAKEAYKEVKKLVEA
B21: design_604_3e0b3014-b333-46f1-8adc-d7f0bf8048fa_844_dldesign_0_cycle1_af2pred (protein)
chain: EEEKLKEAEKHLEKMIEILKEAAKKGYAKEEVELVKGDEETRKKGVYNAMGNVITGEGKEGVETARKISRYAKKSEELRKA
B22: design_604_3e0b3014-b333-46f1-8adc-d7f0bf8048fa_1117_dldesign_0_cycle1_af2pred (protein)
chain: MEGIETSDLLSKAIKTGKEAYKELKEVGTEEEAEKFKEEMVKKLFEAADADIEESKKLLKELLKEAEEKLEEAKKRKA
B23: design_604_3e0b3014-b333-46f1-8adc-d7f0bf8048fa_1128_dldesign_0_cycle1_af2pred (protein)
chain: MAEKEAQLKKIEEEKKKVSEKFFEAFELASSKELASEISKKSKEANELFKKGREDPSIADKTMEEAKKIAEEALEKAKKEKEA
B24: design_604_3e0b3014-b333-46f1-8adc-d7f0bf8048fa_1004_dldesign_0_cycle1_af2pred (protein)
chain: AAAEAARKAEVAKKSKELAKQIAENASDEEKRKALLAEMRALAEAGTPEEAAIVVEEVHKGYEEAAEKLVEERR
B25: design_604_3e0b3014-b333-46f1-8adc-d7f0bf8048fa_1479_dldesign_0_cycle1_af2pred (protein)
chain: MEEEVKKAKEKIEKLEKAALKTIDILEESAKLGDDISGIKTAAKAAEKEFGKLAKEYPGAAAYAKEAEKKVVDYANKAIKAAKAAK
B26: design_604_3e0b3014-b333-46f1-8adc-d7f0bf8048fa_1332_dldesign_0_cycle1_af2pred (protein)
chain: EEVKEYLAKLSAEAYELLAEAEVLYKKTGSEKAKEAKELAKEALKELKEAGKLLEEDPEKAKEKAKIGEEKLKKAKEILEEIYKE
B27: design_604_3e0b3014-b333-46f1-8adc-d7f0bf8048fa_818_dldesign_0_cycle1_af2pred (protein)
chain: EEVEKKSEEVKKLLEEGAKTTTIDAQLAASEAVELAEELMKKDPEKGLKVAEVVLKEAEKLLKANPGVGELTIKRAEKVIKRAKE
B28: design_604_3e0b3014-b333-46f1-8adc-d7f0bf8048fa_1084_dldesign_0_cycle1_af2pred (protein)
chain: SPAAAAAAVQYAAFDAIAAATDAATVKAIADAAVAALAAAAAADPAHAEQYAKAAAAIKSFADAAIKALK
B29: design_604_3e0b3014-b333-46f1-8adc-d7f0bf8048fa_1191_dldesign_0_cycle1_af2pred (protein)
chain: EEKKKEIEELKKKVSKAQLELTDLAAKQDISKKDLEEKVQEAIRKAAKLGKIADEAVAKGEEYYPEAKKALEEALKVLEEAKKAVEEA
B30: design_604_3e0b3014-b333-46f1-8adc-d7f0bf8048fa_1013_dldesign_0_cycle1_af2pred (protein)
chain: SLEEILKEVKAENERLTARIEAAYERGLAAIAAGDLKAASAAAGEIAEARAEAALINTRYGNVAKEVEDKARELLREVRAAGKA
B31: design_604_3e0b3014-b333-46f1-8adc-d7f0bf8048fa_1248_dldesign_0_cycle1_af2pred (protein)
chain: NAYEEAKKAVDEMEKAMKALAKADPSLADEMKDKIATARKRLEAAKTDEEYKKVAEEAKKAKAAAQSILDALKKN
B32: design_604_3e0b3014-b333-46f1-8adc-d7f0bf8048fa_1498_dldesign_0_cycle1_af2pred (protein)
chain: SEKEKEEEERKKLAEEERAAAKAALAAAKAAAQKGDVAAAIAAAQEARIHASAYAQYLKTEEAKKERDAIVAAAKAAVAAAKAA
B33: design_604_3e0b3014-b333-46f1-8adc-d7f0bf8048fa_1927_dldesign_0_cycle1_af2pred (protein)
chain: LVEEAKKIAEEKAEEMKKAMEKAEKEGKEAMKKAKEKFKKLRAELKKLYEEYKKKDPEAAKKLAEGAHKMYEYMNEAEHKL
B34: design_604_3e0b3014-b333-46f1-8adc-d7f0bf8048fa_1074_dldesign_0_cycle1_af2pred (protein)
chain: DPAEERVEKARKEMEKAVEKYAEKGKKENLNLAYAEAIREISRIAKELVKEIGEEVRERALKIKEEQLKKLEKLEKEA
B35: design_604_3e0b3014-b333-46f1-8adc-d7f0bf8048fa_1395_dldesign_0_cycle1_af2pred (protein)
chain: AEKEELIAKAKEIAAKSAEVAKEAKKLGKDAAEAETTAKEAQKTAEEAIKKAEAGEIDVETLKKLVSKAAGLYYEAKSYLEVVKKKKE
B36: design_604_3e0b3014-b333-46f1-8adc-d7f0bf8048fa_1344_dldesign_0_cycle1_af2pred (protein)
chain: KEKQKELLLESAVEEAEKAAKLLKDPELGKRLLTAVKAAKEDVSKAPEAAAVAREVGAKEPEASLEASAAAASLLSAYRIAKS
B37: design_604_3e0b3014-b333-46f1-8adc-d7f0bf8048fa_841_dldesign_0_cycle1_af2pred (protein)
chain: AELEKAIKEANALRDKALDNVGNPEEAQKYIDELKEKAKKAAELGGPEVAKEAEKMIKALEDTLEKAKKILE
B38: design_604_3e0b3014-b333-46f1-8adc-d7f0bf8048fa_1387_dldesign_0_cycle1_af2pred (protein)
chain: ELDALVRAAIGEAVVFVLGPAAAPAAERIAAATPEEAKALLEEIAATQTPYQAAELLHTARAFAAYAETKYS

target: VTCN1, Q7Z7D3
Sequence (Q7Z7D3 whole entry): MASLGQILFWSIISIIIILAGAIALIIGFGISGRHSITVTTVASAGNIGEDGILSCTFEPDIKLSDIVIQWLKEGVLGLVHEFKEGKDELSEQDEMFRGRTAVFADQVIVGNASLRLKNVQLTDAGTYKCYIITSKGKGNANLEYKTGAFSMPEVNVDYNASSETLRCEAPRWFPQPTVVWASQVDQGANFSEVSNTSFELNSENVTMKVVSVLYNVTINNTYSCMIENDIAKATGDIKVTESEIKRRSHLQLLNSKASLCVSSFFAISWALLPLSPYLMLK

Binding in a display sort, inactive:
B1 not found
B2 not found
B3 not found
B4 not found
B5 not found
B6 not found
B7 not found
B8 not found
B9 not found
B10 not found
B11 not found
B12 not found
B13 not found
B14 not found
B15 not found
B16 not found
B17 not found
B18 not found
B19 not found
B20 not found
B21 not found
B22 not found
B23 not found
B24 not found
B25 not found
B26 not found
B27 not found
B28 not found
B29 not found
B30 not found
B31 not found
B32 not found
B33 not found
B34 not found
B35 not found
B36 not found
B37 not found
B38 not found

Reference: publication PMC13494018
